± gives the standard deviation. In all, about 8,200 sequences were measured (“pre-steady-state target cleavage rate”: median about 0.024, highest 2% from about 1.3 on). The entries come from a sample that favours the highest values as a whole.
Test system: MIWI (PIWIL1) piRISC loaded with L1MC piRNA (30 nt)
Assay: pre-steady-state target cleavage rate (min^-1); MIWI and MILI are mouse PIWI proteins and EfPiwi is from a freshwater sponge; tags in brackets are library labels; higher = faster piRNA-guided slicing of the target
Settings: guide: L1MC piRNA 5'p-UAACUAAAUACUAUGCAAGCUGUAGGUCCU
Method in brief: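 Cleave-'n-Seq used a transcribed, DNA-blocked target RNA library at 0.1 nM and active affinity-purified piRISC with one synthetic guide at 1 nM, with or without 500 nM GTSF1 partner protein, in HEPES–potassium acetate buffer at 33 °C for 0–8 or 0–960 min. Uncleaved targets were sequenced and normalised to depth and to weakly complementary targets, and three trials were pooled with k3 capped at 0.0001 min^-1. The pre-steady-state cleavage rate was estimated by a burst-and-steady-state fit.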

[1] = auxiliary factor: 500 nM mouse GTSF1
[2] = auxiliary factor: none (no GTSF1)

| Sequence | pre-steady-state target cleavage rate [1] | pre-steady-state target cleavage rate [2] |
| --- | --- | --- |
| UCCUGGAUGUCGUUGCAUAGUAUUUAGGUUA | 0.00749 ± 0.0034 |  |
| UCCUCCUAGAGCUUGCUUAGUAUUUAGUUA | 1.04 ± 0.059 | 0.0213 ± 0.0041 |
| UCCACCUUACAGCUUGCAUAGUAUUUAGUUA | 1.03 ± 0.043 | 0.0654 ± 0.013 |
| UGGACCUACUGCUUGCAUAGUAUUUAGUAA | 0.708 ± 0.039 | 0.0421 ± 0.008 |
| UCCUCCUACAGCUUGAUAGUAUUUAGUUA | 0.824 ± 0.05 | 0.00583 ± 0.0021 |
| AGGACCAUCAGCUUGCAUAGUAUUUAGUUA | 1.3 ± 0.048 | 0.0926 ± 0.017 |
| AGGACCAACAGCUUGCAUAGUAUAUAGUUA | 0.775 ± 0.054 | 0.0604 ± 0.013 |
| UCCUGGUACACCUUGCAUAGUAUUUUGUUA | 0.436 ± 0.1 | 0.00901 ± 0.0027 |
| UGGACCUACACGAUGCAUAGUAUUUAGAAA | 0.122 ± 0.016 |  |
| UCGACCUACAGCAUGCAUUGUAUUUAGUUA | 0.944 ± 0.04 | 0.0101 ± 0.0026 |
| AGGACCUACAGCUUGCUUAGUAUAUAGUUA | 0.762 ± 0.071 | 0.0291 ± 0.0082 |
| UCCUCCUACAGCUUGCAUAGUAUUUACUUA | 0.383 ± 0.042 | 0.0348 ± 0.0074 |
| UCCUGGAUCAGCUUGCAUAGUAUUUUAGUUA | 0.979 ± 0.05 | 0.0222 ± 0.0046 |
| UCCUCCUUCUGCUUGCAUAGUAUUUAGUUA | 1.18 ± 0.038 | 0.0546 ± 0.0091 |
| UGGACCUACAGCUUGCAUAGUUUUUACUUA | 0.0927 ± 0.013 | 0.0125 ± 0.0027 |
| UCGUCCUACAGCUUGCAAAGUAUUUAGUUA | 1.3 ± 0.032 | 0.0388 ± 0.0068 |
| UCCUGGAACAGGUUGCAUAGUAUUUAGAAA | 0.362 ± 0.043 |  |
| UCGACCUAGCAGCUUGCAUAGUAUUUAGUUA | 1.34 ± 0.058 | 0.0726 ± 0.016 |
| UCGACCUACAGCUUGCAUAGUAUUCUAGUUA | 0.882 ± 0.094 | 0.0316 ± 0.0072 |
| UGCACCUACAGCUUGGAUAGUAUUUAGUUA | 1.18 ± 0.065 | 0.05 ± 0.008 |
| UCGACCUUCAGCUUGCAUAGUAUUUAGUUA | 1.51 ± 0.047 | 0.0696 ± 0.012 |

| Sequence | pre-steady-state target cleavage rate [1] | pre-steady-state target cleavage rate [2] |
| --- | --- | --- |
| UCCUGGAACAGCUUGCUAUGUAUUUAGUUA | 0.0729 ± 0.011 | 0.00814 ± 0.0024 |
| UCCUGGAUCAGCUUGCAUACUAAUUAGUUA | 0.0563 ± 0.0091 | 0.00771 ± 0.0023 |
| UCGACCUACAGCUUUGCAUAGUAUUUAGUUA | 1.4 ± 0.061 | 0.0371 ± 0.0078 |
| AGGACCUACAGCUUGCAUUCUAUUUAGUAA | 0.262 ± 0.057 | 0.00441 ± 0.0024 |
| UCCACCUACAGCAUGCAUAGUAUUUAGUUA | 0.977 ± 0.054 | 0.0309 ± 0.0079 |
| UGGACCUACAGCUUGCAUACUUUUUAGUUA | 0.0337 ± 0.0046 | 0.00745 ± 0.0014 |
| UGGACCUACAGCUUCAUAGUAUUUAGUUA | 1.36 ± 0.077 | 0.0221 ± 0.0047 |
| UGGACCUACAGCUUGCAUAGUUAUUUAGUUA | 0.0473 ± 0.0076 | 0.00533 ± 0.0021 |
| AGGACGUUCAGCUUGCAUAGUAUUUAGUUA | 1.35 ± 0.063 | 0.0669 ± 0.01 |
| UCGACCUACACCUUGCAUAGUAUUUAGUUA | 1.15 ± 0.046 | 0.0525 ± 0.008 |
| UCGACCUACAGCUUGAUAGUAUUUAGUUA | 1.08 ± 0.067 | 0.00731 ± 0.0024 |
| UCGACCUCACAGCUUGCAUAGUAUUUAGUUA | 1.38 ± 0.05 | 0.0855 ± 0.017 |
| UCCUGGAUGUGCUUGCAUAGUAUUUAGGUA | 0.0938 ± 0.016 | 0.0113 ± 0.0031 |
| UCCUGCAACAGCUUGGAUAGUAUUUAGUUA | 1.24 ± 0.1 | 0.0688 ± 0.012 |
| UCCUGGAACAGCUUGCAUAGUAUCUAGUUA | 0.508 ± 0.045 | 0.0563 ± 0.011 |
| AGGACCUACAGCUAGGAUAGUAUUUAGUUA | 1.09 ± 0.06 | 0.0102 ± 0.0018 |
| AGAACCUACAGCUUGCAUAGUAUUUAGUUA | 1.43 ± 0.047 | 0.0851 ± 0.013 |
| UCGAGCUACAGCUUGCUUAGUAUUUAGUUA | 1.19 ± 0.053 | 0.0376 ± 0.0079 |
| UGGACCUACAGCUUGCUAUAGUAUUUAGUUA | 0.0205 ± 0.0066 |  |
| UGGAGCUAGAGCUUGCAUAGUAUUUAGUUA | 0.707 ± 0.048 | 0.0402 ± 0.0068 |
| UCCUGGAUCAGCUUGCAUACUUUUUAGUUA | 0.014 ± 0.0033 | 0.00335 ± 0.0016 |

| Sequence | pre-steady-state target cleavage rate [1] | pre-steady-state target cleavage rate [2] |
| --- | --- | --- |
| AGGACCUACAGCUAGCAUAGUAUUUAGAAA | 0.571 ± 0.066 | 0.00411 ± 0.0025 |
| UCCUGGUACAGCUUGGAUAGUAUUUAGUAA | 0.421 ± 0.095 | 0.0149 ± 0.0041 |
| UCCUGGCACAGCUUGCAUAGUAUUUAGUUA | 0.456 ± 0.081 | 0.0452 ± 0.011 |
| UCCUGCUACAGCUUGCAUAGUAUUUUGUAA | 0.274 ± 0.043 | 0.009 ± 0.0031 |
| UCGACCUACAGCUUCAUAGUAUUUAGUUA | 1.14 ± 0.042 | 0.0128 ± 0.0025 |
| UCCUGGAUGAGCUACCAUAGUAUUUAGUUA | 0.0107 ± 0.0041 |  |
| UGGACCUACAGCUUGCAUACUAAUUAGUUA | 0.154 ± 0.01 | 0.00958 ± 0.0024 |
| UCCUCCUACAGCUUGUCAUAGUAUUUAGUUA | 0.44 ± 0.046 |  |
| AGGACCUACCGCUUGCAUAGUAUUUAGUUA | 1.43 ± 0.082 | 0.0866 ± 0.017 |
| AGCUCCUACAGCUUGCAUAGUAUUUAGUAA | 1.01 ± 0.069 | 0.0506 ± 0.011 |
| UCCUCCUACAGCUUGCAUAGAAUUUACAAA | 0.295 ± 0.045 |  |
| UCCUGGAUCUGCUUGCAUUGUAUUUAGUUA | 0.228 ± 0.037 | 0.0147 ± 0.0049 |
| AGGACCAACAGCUUGCAUAGUAUUUAGUAA | 0.974 ± 0.079 | 0.0722 ± 0.014 |
| UCGACCUACAGCUUGCAUAGUAUUUAGUCA | 0.947 ± 0.041 | 0.0656 ± 0.013 |
| UCGACCUACAGCUUGCAUAGUAUUUAGUUUA | 1.27 ± 0.058 | 0.0631 ± 0.0099 |
| UCCUGGAUGAGCUUGCUUAGUAUAUAGUUA | 0.0747 ± 0.013 | 0.0101 ± 0.0035 |
| AGGACCUAGAGCUUGCAUAGUUUUUAGUUA | 0.343 ± 0.023 | 0.0238 ± 0.0061 |
| UCCACCAACAGCUUGGAUAGUAUUUAGUUA | 1.36 ± 0.056 | 0.0553 ± 0.01 |
| ACGACCUACAGCUUGCAAAGUAUUUAGUUA | 1.56 ± 0.057 | 0.0528 ± 0.011 |
| UCCACCUACAGCUUGCAUAGUACUUUAGUUA | 0.447 ± 0.035 | 0.00964 ± 0.0027 |

— the supplement of paper PMC10338343
